Results filed as inconclusive are left out. Active and inactive are the calls of the source. Rule for the calls: active = hit-call score of the fitted dose curve at least 0.9, where 1 is the maximum; inconclusive = response in the unintended direction; inactive = score below 0.9.
The compounds below were run against rat Adrenergic, Alpha 1A Receptor (Adra1A), Adra1a (gene 29412) (UniProt P43140) (assay: NVS_GPCR_rAdra1A: NovaScreen (NVS) G Protein-Coupled Receptor Assay for rat Adrenergic, Alpha 1A Receptor (Adra1A) (AID 2283296)).
Sequence of rat Adrenergic, Alpha 1A Receptor (Adra1A), Adra1a (gene 29412) (P43140 whole entry, looked up): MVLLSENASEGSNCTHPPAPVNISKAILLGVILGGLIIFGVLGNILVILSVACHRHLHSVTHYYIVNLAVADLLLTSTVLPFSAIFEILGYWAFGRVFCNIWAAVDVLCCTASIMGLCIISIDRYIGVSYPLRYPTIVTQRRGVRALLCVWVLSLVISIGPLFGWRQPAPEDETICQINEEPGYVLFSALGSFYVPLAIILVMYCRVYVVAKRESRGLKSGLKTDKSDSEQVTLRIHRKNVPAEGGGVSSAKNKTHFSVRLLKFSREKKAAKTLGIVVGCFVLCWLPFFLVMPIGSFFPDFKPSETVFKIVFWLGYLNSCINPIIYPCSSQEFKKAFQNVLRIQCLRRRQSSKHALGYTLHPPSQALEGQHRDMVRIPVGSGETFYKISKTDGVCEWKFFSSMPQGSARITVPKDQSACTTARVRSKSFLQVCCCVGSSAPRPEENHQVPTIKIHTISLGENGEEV
Method: NVS_GPCR_rAdra1A is a biochemical, single-readout assay that uses extracted gene-proteins from Rat cortical membranes (pretreated with chlorethyl clonidine-CEC) in a tissue-based cell-free assay. Measurements were taken 1 hour after chemical dosing in a 48-well plate.NVS_GPCR_rAdra1A is one of one assay component(s) measured or calculated from the NVS_GPCR_rAdra1A assay. It is designed to make measurements of radioligand binding, a form of binding reporter, as detected with scintillation counting signals by Filter-based radiodetection technology.Data from the assay component NVS_GPCR_rAdra1A was analyzed into 1 assay endpoint. This assay endpoint, NVS_GPCR_rAdra1A, was analyzed in the positive analysis fitting direction relative to DMSO as the negative control and baseline of activity. Using a type of binding reporter, loss-of-signal activity can be used to understand changes in the binding as they relate to the gene Adra1a. Furthermore, this assay endpoint can be referred to as a primary readout, because the performed assay has only produced 1 assay endpoint. To generalize the intended target to other relatable targets, this assay endpoint is annotated to the gpcr intended target family, where the subfamily is rhodopsin-like receptor.
Binding assays used specific radioligands (tritiated, iodinated) with non-radioactive competitive displacement ligands in agonist or antagonist protocols (as indicated) and various reference compounds and inhibitors to titrate specific binding to receptors and transporters. Most enzyme assays (CYPs, kinases, phosphatases, proteases, HDACs) used recombinant protein and specific substrates (fluorescence mostly, some colorimetric and radioactive) and inhibitors, followed by a biochemical separation of substrate and product. All assays for the biochemical HTS were initially run in duplicate at a single concentration (10 uM for CYP450 assays and 25 uM for all others). […] Each assay was run with positive and negative controls, and concurrent controls on every plate. The follow-up (secondary) screen tested active chemical-pairs in concentration series, as well as a few additional assays not tested in the primary screen, some selected negative inactives, and several cases re-run in the concentration series for confirmatory purposes.

| Structure (SMILES) | AC50 | outcome |
| --- | --- | --- |
| COc1ccc(OC(F)(F)F)cc1CN[C@H]1CCCN[C@H]1c1ccccc1 | 25 µM (active) |  |
| O=C(N[C@@H](c1ccccc1)[C@@H]1CCCCN1)c1cccc(C(F)(F)F)c1Cl | 16.7 µM (active) |  |
| CCN(CC)CCOc1ccc(C(=C(Cl)c2ccccc2)c2ccccc2)cc1 | 21 µM (active) |  |
| Cc1cc(SC2=C(O)C[C@@](CCc3ccc(N)cc3)(C(C)C)OC2=O)c(C(C)(C)C)cc1CO |  | inactive |
| NC(=Nc1ccccc1)Nc1ccccc1 | 8.43 µM (active) |  |
| Cc1ccc(C(C)(C)C)c(O)c1 |  | inactive |
| CN(C)C(=O)NC1(c2ccccc2)CCN(CC[C@@]2(c3ccc(F)c(F)c3)CN(C(=O)c3ccccc3)CCO2)CC1 | 8.08 µM (active) |  |
| CN(C)C(=O)NC1(c2ccccc2)CCN(CCC[C@]2(c3ccc(Cl)c(Cl)c3)CCCN(C(=O)c3ccccc3)C2)CC1 |  | inactive |
| CCc1nc(N)nc(N)c1-c1ccc(Cl)cc1 | 2.37 µM (active) |  |
| CSc1ccc(Oc2ccc(S(N)(=O)=O)cc2CN(C)C)cc1C | 6.58 µM (active) |  |
